The results in this text go back to PubChem BioAssay.

Experiment [1] in a line: resazurin metabolic signal in HepG2 cells – cell-based, resazurin fluorescence, 24 h, PK04 Diversity Set, profiling panel (AID 1172). Note: test concentration not given here. The settings on record: HepG2 viability, higher = more signal.
Experiment [2] can be described thus: budding yeast growth changes without added modifier – OD600, strain BY4716, 24 h, basal condition, primary screen (AID 1173). The settings on record: S. cerevisiae BY4716 growth, OD600, 24 h; higher = more signal, called active from +8 up or from −8 down.
A short description of experiment [3]: viability profiling in MM1S myeloma cells – cell-based, resazurin fluorescence, basal, 24 h, PK04 Diversity Set, profiling panel (AID 1174).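 Note: MM1S multiple myeloma cell line; test concentration not given here.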 The settings on record: higher = more signal, called active from +8 up or from −8 down.
The target of experiment [4] is Dihydroorotate dehydrogenase (quinone), mitochondrial (Plasmodium falciparum (isolate 3D7)) (UniProt Q08210). As to the kind of experiment: inhibition of P. falciparum DHODH – biochemical, C-terminal His tag, absorbance 600 nm, primary screen (AID 1175).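 Note: recombinant parasite enzyme with a five histidine tag at its C terminus; test concentration not given here.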 The settings on record: PfDHODH enzyme, DCIP absorbance 600 nm; higher = more signal, called active from +8 up or from −8 down.

Experiment [5] in a line: inhibition of PAO1 biofilm formation – strain PAO1, LB-PBS medium, absorbance 600 nm, primary screen (AID 1176). Note: test concentration not given here. The settings on record: P. aeruginosa PAO1 growth/biofilm, A600, 12 h; higher = more signal.
A short description of experiment [6]: growth modulation of vineyard yeast isolate – strain RM11-1a, OD600, basal, 24 h, primary screen (AID 1177).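 Note: cultures grown under basal conditions with no added stressor; test concentration not given here.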 The settings on record: S. cerevisiae RM11-1a growth, OD600, 24 h; higher = more signal, called active from +8 up or from −8 down.
Experiment [7] is described as follows: growth of efflux-deficient E. coli DRC39 – strain DRC39, OD650, 24 h, E. coli filamentation inducers, primary screen (AID 1178).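 Note: growth measured as culture turbidity by optical density at 650 nm; test concentration not given here.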 The settings on record: E. coli DRC39 acrAB, higher = more signal, called active from +8 up or from −8 down.
Experiment [8] is described as follows: growth of efflux-deficient E. coli DRC39 – strain DRC39, OD650, 48 h, E. coli filamentation inducers, primary screen (AID 1179).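 Note: screen aims at cell division blockers that make cells filament.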 Conditions: E. coli DRC39 delta-acrAB growth, higher = more signal, called active from +8 up or from −8 down.
Experiment [9] is described as follows: viability profiling in RPMI8226 myeloma cells – cell-based, resazurin fluorescence, basal, 24 h, PK04 Diversity Set, profiling panel (AID 1180).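 Note: RPMI8826 multiple myeloma cell line at 5000 cells per well; test concentration not given here.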 The settings on record: higher = more signal. (Alamar Blue is a resazurin reagent that responds to reducing activity.)
Experiment [10] addresses E3 ubiquitin-protein ligase XIAP (Homo sapiens) (UniProt P98170). As to the kind of experiment: small molecules binding XIAP protein – biophysical, small-molecule microarray, fluorescence 635 nm, primary screen (AID 1181).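 Note: score merges 667 nm emission and signal to noise over triplicate slides.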 The settings on record: higher = more signal.

Each structure is given as a SMILES string. The source made the active and inactive calls. Unless noted, the rule behind the calls is not given here.

Chain of Dihydroorotate dehydrogenase (quinone), mitochondrial (Plasmodium falciparum (isolate 3D7)) (Q08210 whole entry, looked up): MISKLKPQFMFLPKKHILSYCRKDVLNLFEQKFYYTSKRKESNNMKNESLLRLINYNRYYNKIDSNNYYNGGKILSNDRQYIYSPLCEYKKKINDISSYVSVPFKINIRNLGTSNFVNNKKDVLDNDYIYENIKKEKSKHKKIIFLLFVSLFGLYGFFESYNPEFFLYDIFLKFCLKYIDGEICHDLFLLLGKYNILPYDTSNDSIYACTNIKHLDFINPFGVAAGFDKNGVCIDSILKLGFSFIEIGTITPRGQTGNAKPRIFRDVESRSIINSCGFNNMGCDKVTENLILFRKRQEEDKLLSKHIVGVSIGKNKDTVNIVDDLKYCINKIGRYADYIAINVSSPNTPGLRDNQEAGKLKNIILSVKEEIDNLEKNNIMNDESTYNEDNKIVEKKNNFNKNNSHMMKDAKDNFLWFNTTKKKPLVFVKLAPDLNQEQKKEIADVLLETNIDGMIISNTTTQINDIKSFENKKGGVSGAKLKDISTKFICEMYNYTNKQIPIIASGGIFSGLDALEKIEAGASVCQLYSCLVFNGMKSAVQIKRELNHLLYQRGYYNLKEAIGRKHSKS
Chain of E3 ubiquitin-protein ligase XIAP (Homo sapiens) (P98170 whole entry, looked up): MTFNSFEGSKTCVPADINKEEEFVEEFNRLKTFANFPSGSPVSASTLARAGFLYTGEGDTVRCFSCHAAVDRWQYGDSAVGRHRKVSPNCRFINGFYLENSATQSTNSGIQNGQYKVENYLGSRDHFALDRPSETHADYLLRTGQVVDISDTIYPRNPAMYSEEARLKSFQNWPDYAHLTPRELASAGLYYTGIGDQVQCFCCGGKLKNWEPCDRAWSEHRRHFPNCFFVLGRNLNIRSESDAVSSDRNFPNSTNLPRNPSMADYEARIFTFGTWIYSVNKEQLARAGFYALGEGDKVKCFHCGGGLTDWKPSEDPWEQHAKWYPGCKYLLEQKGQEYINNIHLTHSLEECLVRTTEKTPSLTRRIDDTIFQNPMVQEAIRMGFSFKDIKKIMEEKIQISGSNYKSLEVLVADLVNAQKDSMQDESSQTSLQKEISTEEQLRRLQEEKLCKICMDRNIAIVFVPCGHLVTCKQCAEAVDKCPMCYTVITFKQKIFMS

In the case of `C=CCC(OC(C)=O)[C@@H]1[C@@H](N(Cc2ccc(-c3ccccc3)cc2)C(=O)c2ccc(-c3ccccc3)cc2)c2cc(OCCCO)ccc2N1C(=O)Cc1ccc2ccccc2c1` (stereo not given in full), the z-score was 0.289 in experiment [1]; 0.274 (inactive) in experiment [2]; 0.7 (inactive) in [3]; 0.526 (inactive) in experiment [5]; -0.357 (inactive) in experiment [6]; -0.433 (inactive) in experiment [7]. For the same compound, the z-score in experiment [8] is -0.5 (inactive); in experiment [9], 0.465. Besides, the composite z-score in experiment [4] was -0.0366 (inactive); in experiment [10], 0.225.
In the case of `CCCC[C@H]1OB(O)C[C@H]2C1=C(COC)Cn1c(=O)n(-c3ccccc3)c(=O)n12`, the z-score in experiment [1] is -0.248; in experiment [2], -0.607 (inactive); in experiment [3], -0.228 (inactive); in [5] it was 0.0937 (inactive); in experiment [6] it was 0.523 (inactive); in experiment [7], 0.451 (inactive). The z-score was 0.452 (inactive) in [8] and -0.214 in [9]. In addition, the figures for the composite z-score in experiment [4] and in experiment [10] were -0.485 (inactive) and -0.053, respectively.
Take `COC(=O)C(CC#Cc1ccc2c(c1)[C@]1(C(=O)N2)[C@H](C(=O)Nc2nc3ccccc3s2)[C@H]2C(=O)O[C@H](c3ccccc3)[C@H](c3ccccc3)N2[C@@H]1c1ccccc1OCCO)C(=O)OC`: the z-score in [1] is 0.522; in experiment [2] it was 0.839 (inactive); in experiment [3] it was -0.334 (inactive); in experiment [5], 2.47 (inactive); in experiment [6], 2.1 (inactive); in [7], -0.0715 (inactive). In addition, the z-score in experiment [8] was 0.037 (inactive); in [9], -1.1. Moreover, the composite z-score is -4.92 (inactive) in [4] and 0.472 in [10].
In the case of `O=C(NCCN1CCOCC1)[C@@H]1c2ccccc2C(=O)N(C2CCCCC2)[C@H]1c1ccc(CO)cc1`, the z-score is -0.0383 in experiment [1]; 0.211 (inactive) in experiment [2]; 0.528 (inactive) in experiment [3]; -0.177 (inactive) in [5]; 0.0492 (inactive) in [6]; -0.424 (inactive) in experiment [7]. Besides, the results for the z-score in [8] and in experiment [9] were -0.783 (inactive) and 0.872, respectively. Further, the composite z-score in experiment [4] was -0.146 (inactive); in experiment [10], -0.165.
Consider `Cc1ccccc1C(O)C1C=CC2C(=O)N(c3ccccc3)C(=O)C2N1Nc1ccc(C(C)C)cc1` (stereo not given), for which the z-score in experiment [1] was -1.7; in experiment [2], -0.945 (inactive); in experiment [3] it was -1.31 (inactive); in [5] it was 0.807 (inactive); in [6], 1.93 (inactive); in [7] it was -0.765 (inactive). Also, the z-score in [8] was -1.14 (inactive); in [9], -1.06. Besides, the composite z-score in experiment [4] was 1.82 (inactive); in experiment [10] it was 1.24.
In the case of `CCCC[C@@H]1C[C@H]1[C@@H](NC(=O)c1ccco1)c1ccc(-c2ccccc2)cc1`, the z-score in experiment [1] was -0.9; in experiment [2] it was 1.22 (inactive); in experiment [3], -1.52 (inactive); in experiment [5], 2.16 (inactive); in experiment [6], 0.505 (inactive); in experiment [7], -1.05 (inactive). Besides, the z-score in experiment [8] is -1.2 (inactive); in experiment [9], -1.29. Besides, the composite z-score in experiment [4] was -3.3 (inactive); in experiment [10], 0.773.
In the case of `COC(=O)[C@@]1(Cc2ccc(OC)cc2)[C@@H]2C(=CC(=O)[C@H]2CC(=O)C(=O)N2CCCC2)CN1C(=O)c1ccccc1`, the z-score in experiment [1] was 1.82; in [2] it was 1.1 (inactive); in experiment [3], -0.846 (inactive); in [5] it was -0.374 (inactive); in experiment [6] it was 0.423 (inactive); in experiment [7], -0.0187 (inactive). In addition, the z-score in experiment [8] is 0.798 (inactive); in [9] it was -0.663. Further, the results for the composite z-score in experiment [4] and in [10] were 1.7 (inactive) and -0.0118, respectively.
On to `COC(=O)[C@@]1(Cc2ccc(OC)cc2)[C@H]2c3cc(C(=O)N(C)C)n(Cc4ccccn4)c3C[C@H]2CN1C(=O)c1ccccc1`, for which the z-score in experiment [1] was -0.961; in [2], 1.28 (inactive); in [3] it was -1.24 (inactive); in [5], 0.976 (inactive); in experiment [6], 0.607 (inactive); in experiment [7] it was -1.13 (inactive). Moreover, the z-score in [8] is -0.6 (inactive); in [9], -0.838. Besides, the composite z-score was 1.02 (inactive) in [4] and 0.155 in [10].
On to `O=C1O[C@@H](c2ccccc2)[C@@H](c2ccccc2)N2[C@@H](c3ccccc3OCCO)[C@]3(C(=O)Nc4ccc(C#CC5=CCCCC5)cc43)[C@@H](C(=O)N3CCCCCCC3)[C@H]12`, for which the z-score was -0.868 in experiment [1]; 0.98 (inactive) in experiment [2]; -6.31 (inactive) in experiment [3]; 1.63 (inactive) in experiment [5]; 1.19 (inactive) in [6]; -0.994 (inactive) in experiment [7]. Besides, the z-score in [8] is -0.576 (inactive); in experiment [9] it was -4.11. In addition, the composite z-score was -0.35 (inactive) in [4] and 1.56 in experiment [10].
Take `C=CCOC(=O)[C@H]1[C@@H]2C(=O)O[C@@H](c3ccccc3)[C@@H](c3ccccc3)N2[C@@H](c2ccc(OCCOC(=O)[C@H]3C[C@H]4C(=O)N[C@@H](CCCC[N+](C)(C)C)C(=O)N4[C@H]3c3ccc(O)cc3)cc2)[C@]12C(=O)Nc1ccc(I)cc12`: the z-score in [1] is -0.427; in experiment [2], -0.154 (inactive); in [3] it was -0.13 (inactive); in experiment [5], -0.379 (inactive); in experiment [6], 0.0102 (inactive); in [7], -0.873 (inactive). Moreover, the z-score in experiment [8] was -0.473 (inactive); in [9], -0.078. The values for the composite z-score in experiment [4] and in experiment [10] were -0.24 (inactive) and 2.28, respectively.
On to `CC(C)C(=C=CC[C@@H](O)c1ccc(OCCO)cc1)C[C@@H](O)COCc1ccccc1`, for which the z-score was 0.932 in [1]; -2.26 (inactive) in experiment [2]; 0.189 (inactive) in experiment [3]; 0.919 (inactive) in experiment [5]; -2 (inactive) in [6]; 1.38 (inactive) in experiment [7]. Also, the z-score in experiment [8] was 1.29 (inactive); in experiment [9], 1.55. The composite z-score in experiment [4] is -2.2 (inactive); in experiment [10], 0.108.
Turning to `O=C1O[C@H](c2ccccc2)[C@H](c2ccccc2)N2[C@H]1[C@@H](C(=O)N1CCCCCCC1)[C@]1(C(=O)Nc3ccc(C#CCCO)cc31)[C@H]2c1ccccc1OCCO`, the z-score in experiment [1] is -0.118; in experiment [2], 1.09 (inactive); in experiment [3], -1.12 (inactive); in experiment [5], 1.15 (inactive); in experiment [6] it was 2.99 (inactive); in experiment [7], -0.805 (inactive). The z-score in experiment [8] is -0.106 (inactive); in [9], -2.97. Moreover, the figures for the composite z-score in experiment [4] and in experiment [10] were 0.929 (inactive) and 2.87, respectively.
